CYP2C19 inh – inhibitors of human CYP2C19 | AID 778 | CYP2C19 Supersomes, luciferin-H EGE luminescence, 30 min | P33261 | 96,000 tested, 21% active | inhibition, % at 5 µM;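 active = CYP2C19 inhibition above a set limit at 5 µM in the primary screen, cut at about 50% in these data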
PLK1 kinase inh – PLK1 (human) kinase inhibition. recombinant PLK1 kinase, TR-FRET peptide phosphorylation. inhibition, % at 10 µM. 97,000 tested, 0.53% active. P53350;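 active = inhibition of 50% or more in the single-concentration screen; inactive = inhibition below 50%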
Target sequence (P53350 whole entry, looked up): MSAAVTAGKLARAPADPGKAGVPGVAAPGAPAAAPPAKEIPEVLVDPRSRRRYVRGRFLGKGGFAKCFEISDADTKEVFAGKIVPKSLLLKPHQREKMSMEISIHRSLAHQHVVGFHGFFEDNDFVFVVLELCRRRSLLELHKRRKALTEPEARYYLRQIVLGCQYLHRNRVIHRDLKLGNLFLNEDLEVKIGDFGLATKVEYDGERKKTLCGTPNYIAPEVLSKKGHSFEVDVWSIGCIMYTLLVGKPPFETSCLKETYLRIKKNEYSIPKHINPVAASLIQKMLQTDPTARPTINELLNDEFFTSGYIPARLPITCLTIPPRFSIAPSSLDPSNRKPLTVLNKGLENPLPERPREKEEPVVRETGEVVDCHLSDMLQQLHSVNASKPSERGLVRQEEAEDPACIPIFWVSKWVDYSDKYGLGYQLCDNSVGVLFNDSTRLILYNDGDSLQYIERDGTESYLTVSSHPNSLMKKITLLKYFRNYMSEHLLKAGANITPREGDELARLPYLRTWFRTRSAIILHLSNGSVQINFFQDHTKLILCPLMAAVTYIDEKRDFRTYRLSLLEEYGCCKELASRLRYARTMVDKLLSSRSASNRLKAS
CYP2C9 inh – inhibitors of human CYP2C9; P11712; CYP2C9 Supersomes, luciferin-H conversion, luminescence; inhibition, % at 5 µM; 96,000 tested, 20% active;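 active = blocking of liver enzyme CYP2C9 beyond about 50% at 5 µM, limit read from the data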
CYP2C19 act – cytochrome P450 2C19 (human) activation; activation factor at 5 µM; AID 1025; P33261; recombinant CYP2C19, luciferin-H EGE luminescence; stronger effect = higher value; 0 = fully inhibited enzyme, 1 = untreated enzyme; 96,000 tested, under 10 active;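 active = activation factor of at least 2 at 5 µM in the primary screen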
PLK1 PBD inh – blocks phosphopeptide binding to human Plk1 polo box domain | Plk1 PBD phosphopeptide binding, fluorescence polarization | inhibition, %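 (tested at about 20 µM)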 | 97,000 tested, 0.13% active | AID 693; in the data active = inhibition above about 34%, passing the limit was not always enough
CYP2C9 activ – increases human cytochrome P450 2C9 activity; recombinant CYP2C9, luciferin-H conversion, luminescence; stronger effect = higher value; factor 1 = untreated enzyme, 0 = blocked; activation factor at 5 µM; 96,000 tested, 1.4% active; AID 1024;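 active = activation factor of 2 or more for CYP2C9 at a 5 µM dose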
Numbers stand for hits; i = inactive; nt = no result shown. Sampled rows, rich in hits. Any-hit rate of the full collection: about 28%.

SMILES	CYP2C19 inh	PLK1 kinase inh	CYP2C9 inh	CYP2C19 act	PLK1 PBD inh	CYP2C9 activ
O=C(Nc1cnc2ccccn2c1=O)c1ccc(F)cc1	i	i	i	i	i	i
COc1cc(Nc2cc(C)nc3nc(C)nn23)cc(OC)c1OC	i	nt	i	i	nt	i
Cc1cccc(N2CCN(C(=O)Cn3ccc4ccccc4c3=O)CC2)c1C	i	i	i	i	i	i
Cn1c(SCc2cnc(-c3ccccc3)s2)nnc1C1COc2ccccc2O1 (configuration not stated)	90	i	i	i	i	i
CCc1ccc(-c2nc(CN3CCC(C(=O)NCc4ccccc4OC)CC3)c(C)o2)cc1	i	i	i	i	i	i
CSc1cccc(NS(=O)(=O)c2ccc3c(c2)oc(=O)n3C)c1	97	i	53	i	i	i
Nc1nnc(SCC(=O)c2ccccc2)s1	i	i	i	i	i	i
O=C(c1cc(-c2ccco2)on1)N1CCN(c2ccccc2)CC1	84.3	nt	87.0	i	nt	i
CC(C)C(=O)N1CCN(c2ccc(NC(=O)c3ccc(Br)o3)cc2)CC1	i	i	i	i	i	i
COc1ccc(NS(=O)(=O)c2cccc(C(=O)O)c2)cc1	i	i	i	i	i	i
COc1ccc(C(=O)CSc2nc3nc(C)cc(C)c3c(=O)[nH]2)cc1OC	nt	i	nt	nt	i	nt
Cc1ccc(S(=O)(=O)NCC(=O)N(CC(=O)NC2CCCCC2)CC2CCCO2)cc1 (configuration not stated)	i	i	i	i	i	i
Cn1c(C(=O)Nc2ccccc2)cc2sccc21	i	i	i	i	i	i
CN(Cc1ccccc1)C(=O)c1cccc(NC(=O)c2ccco2)c1	i	i	i	i	i	3.1
CCOC(=O)c1c(-c2ccc(F)cc2)cn2ccccc12	i	i	i	i	i	i
Cc1cccc(C)c1-n1nnnc1C1(Nc2ccccc2)CCCCC1	61	i	61	i	i	i
COc1cc(OC)cc(C(=O)Nn2cc(C(=O)N3CCN(C)CC3)c3ccccc3c2=O)c1	i	i	58	i	i	i
COc1ccc(S(=O)(=O)N(CC(=O)N2CCOCC2)Cc2ccccc2)cc1C	72	i	i	i	i	i
COc1cccc2sc(N3CCN(c4nc5ccccc5s4)CC3)nc12	i	i	i	i	i	i
COc1cc(C(=O)Oc2ccccc2/C=N/NC(=O)c2ccc(C)cc2)cc(OC)c1OC	i	i	59.0	i	i	i
O=C(Nc1ccccc1C(=O)N1CCCC1)c1cccc(S(=O)(=O)N2CCCCCC2)c1	54.2	nt	80.2	i	nt	i
COc1ccc(CC(=O)n2nc(-c3ccccc3)nc2NCc2ccco2)cc1	i	i	56	i	i	i
N#C/C(=C\C1CC=CCC1)c1nc2ccccc2[nH]1 (configuration not stated)	i	i	i	i	i	i
CCOC(=O)c1[nH]c(C)c(C(=O)OCC(=O)N2CCc3ccccc32)c1C	i	i	i	i	i	i
O=C(c1ccco1)N1CCN(c2ncnc3sc4c(c23)CCC4)CC1	72	i	86	i	i	i
SMILES	CYP2C19 inh	PLK1 kinase inh	CYP2C9 inh	CYP2C19 act	PLK1 PBD inh	CYP2C9 activ
CCC1(CC)Nc2ccccc2C(=O)N1c1ccc(NC(C)=O)cc1	74	i	i	i	i	i
CCCCN(CC)C(=O)Cn1ncc2c1-c1cc(C)ccc1OC2	77.4	i	70.3	i	i	i
COc1ccc(C(=O)NCCCCCC(=O)O)cc1OC	i	i	i	i	i	i
O=C(Cc1ccccc1)NC1CCN(S(=O)(=O)c2ccc(C(=O)O)cc2)CC1	i	i	i	i	i	i
O=C(COc1ccccc1Cl)Nc1nc(-c2cccs2)cs1	i	i	82	i	i	i
CSc1nncn1/N=C/c1cc(Cl)ccc1F	i	i	i	i	i	i
CCOC(=O)C1=C(Cc2ccc(C)cc2)C(=O)c2ccccc2C1=O	74	i	61	i	i	i
CC(NC(=O)CCSc1nc(-c2ccco2)cc(C(F)(F)F)n1)c1ccccc1 (configuration not stated)	53	i	i	i	i	i
O=C(NS(=O)(=O)c1ccc2c(c1)OCCO2)c1ccccc1	i	i	58	i	i	i
Cc1ccc(-c2nc3cc(NC(=O)C(C)C)ccc3o2)cc1	i	i	i	i	i	i
COc1ccc(CN2C(=O)c3ccccc3C(/C=N\OCc3ccc(C)cc3)C2=O)cc1 (configuration not stated)	i	i	73.3	i	i	i
COc1ccc(S(=O)(=O)NCc2ccccn2)cc1Cl	92.1	i	i	i	i	3.2
CCc1nc(SCC(=O)O)c(C#N)cc1C	i	i	i	i	i	i
CCCn1nc2cc(C(=O)NCCc3cccs3)ccc2c1OCC	54	i	i	i	i	i
COc1ccc(C(CNC(=O)COc2ccccc2C#N)N2CCOCC2)cc1 (configuration not stated)	i	i	60	i	i	i
COc1cc2c(C#N)c(N3CCN(c4ccccc4OC)CC3)nc(N)c2c(N)n1	100	nt	68	i	nt	i
Nc1ccc(Cl)cc1/C(=N/O)c1ccccc1	78	nt	56	i	nt	i
O=C(Nc1c(F)cccc1F)c1ccc(-n2cncn2)nc1	93	i	i	i	i	i
O=C(c1sc2ccccc2c1Cl)N(Cc1cccs1)C1CCS(=O)(=O)C1 (configuration not stated)	i	i	53	i	i	i
CC(C)(C)c1ccc(C(=O)c2c[nH]c(C(=O)NCc3cccnc3)c2)cc1	i	i	i	i	i	i
CCN(CC)S(=O)(=O)c1cccc(C(=O)N2CC(O)CC2C(=O)OC)c1 (configuration not stated)	i	i	i	i	i	i
C/C(Cl)=C\Cn1c(NCCCn2ccnc2)nc2c1c(=O)n(C)c(=O)n2C	77.0	i	99.6	i	i	i
Cc1cc(=O)n2[nH]c(-c3ccc(Cl)cc3)cc2n1	75	i	i	i	i	i
COc1ccc(-c2nnc(CSc3nc4ccccc4c(=O)n3C)o2)cc1OC	80	i	86	i	i	i
CCCCCn1c(N)c(C#N)c2nc3ccccc3nc21	62	i	i	i	i	i
SMILES	CYP2C19 inh	PLK1 kinase inh	CYP2C9 inh	CYP2C19 act	PLK1 PBD inh	CYP2C9 activ
COc1cc(C2C(C(=O)N3CCOCC3)=C(C)NC3=C2C(=O)CCC3)ccc1OC(C)=O (configuration not stated)	i	i	i	i	i	i
Cc1c(NC(=O)c2ccc3c(c2)OCO3)cccc1-c1nc2ncccc2o1	i	i	i	i	i	i
Cc1ccc(C(=O)O/N=C(\N)c2ccc(Br)cc2)cc1C	i	i	i	i	i	i
Cc1ccc(-n2cc(C(=O)c3ccc4ccccc4c3O)cn2)cc1	i	i	i	i	i	i
Cc1cc(C)n(-c2ncnc3sc4c(c23)CC(C)CC4)n1 (configuration not stated)	88.1	i	i	i	i	i
CC(C)c1ccc(C2NC(=O)NC3=C2CCc2ccccc23)cc1 (configuration not stated)	i	i	i	i	i	i
Cc1ccc(-c2noc(CCC(=O)NCCN3CCOCC3)n2)cc1	i	i	i	i	i	i
COc1ccc(C)cc1NC(=O)CSc1nnnn1Cc1ccccc1	i	i	i	i	i	i
